Values joined by “and” are separate entries in the source; they are usually repeats but may differ in a detail not shown here. Equal entries are not always repeated. Hit rate of the full screen: of about 360,000 compounds, about 3,700 (1%) were called active. This is one part of a sample in which actives are shown more often than they occur. Cut-off read from the data, not from the text of the source: active = activation above about 30%; inactive = the rest. Some structures have more than one record in an assay (separate samples or runs), and their calls can disagree.

D(1A) dopamine receptor (Homo sapiens), sequence (P21728 whole entry, looked up): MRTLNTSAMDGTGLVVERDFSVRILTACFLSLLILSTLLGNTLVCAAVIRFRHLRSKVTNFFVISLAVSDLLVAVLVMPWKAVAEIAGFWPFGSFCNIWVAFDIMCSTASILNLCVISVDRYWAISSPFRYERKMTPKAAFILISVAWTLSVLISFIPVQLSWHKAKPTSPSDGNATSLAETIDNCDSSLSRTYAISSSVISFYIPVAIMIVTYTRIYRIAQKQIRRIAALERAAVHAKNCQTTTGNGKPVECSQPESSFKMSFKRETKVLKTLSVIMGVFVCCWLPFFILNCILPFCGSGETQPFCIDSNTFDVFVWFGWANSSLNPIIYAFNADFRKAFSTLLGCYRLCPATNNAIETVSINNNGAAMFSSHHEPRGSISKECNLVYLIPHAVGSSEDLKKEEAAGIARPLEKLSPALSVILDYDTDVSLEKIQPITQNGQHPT

For this experiment, the target named is D(1A) dopamine receptor (Homo sapiens) (UniProt P21728). The experiment can be described thus: Allosteric Agonists of the Human D1 Dopamine Receptor: qHTS. Note: 0% is about no effect. The note with it: HEK293 T-REx D1 cells, calcium flux, agonist mode; at 2 µM; stronger effect = higher value. In a few lines:
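Agonism was scored from calcium flux recorded over 180 s (1 read/s) after pintool compound addition, following a 10-cycle baseline. Cells were inducible force-coupled HEK293 TREx D1, plated overnight at 30 C and loaded with no-wash calcium dye.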
(In general: In qHTS, concentration-response curves come from the screen itself.)
With `C/C(=N\NC(N)=S)c1ccncc1`, the activation was 0.713% (inactive). The figure for `Cc1ccc(NC(=O)c2ccc(CN3CC(=O)N4CCCCC4C3=O)cc2)c(Cl)c1` (centres undefined) is 1.1% (inactive); for `COc1cc(-c2cc3n(C)c(C)c(CCC(=O)Nc4ccc(F)cc4)c(=O)n3n2)cc(OC)c1OC` it is 0.314% (inactive).

Consider `CC(C)C(=O)Nc1nc2c(s1)CC(C(C)(C)C)CC2` (centres undefined), for which the activation is 1.03% (inactive).

`Cc1ccc(-c2nn(CCC(=O)Nc3ccc(OC(F)(F)F)cc3)c(=O)c3ccccc23)cc1`: the activation is 1.41% (inactive).

Regarding `O=C(/C=C/c1cn(CC(O)CN2CCc3ccccc32)c2ccccc12)c1ccc(Br)cc1` (centres undefined), the activation was 11.4% (inactive).

With `Cc1ccc2[nH]c3c(c2c1)CN(C(=O)CN1CCN(c2ccccc2)CC1)CC3`, the activation was 0.149% (inactive). The figure for `Cc1ccc(-n2c(SCC(=O)Nc3cccc(F)c3)nc3c(oc4ccccc43)c2=O)cc1C` is 4.64% (inactive); for `COc1ccc(C(=O)N2CCC(c3nc4ccccc4o3)CC2)cc1` it is 0.0167% (inactive). To `CC(=O)n1c(C=Nc2ccccc2)c(O)c2ccccc21` belongs 52.3% (active). To `CCCC12CN3CC(C)(CN(C1)C3c1ccccc1Cl)C2=O` (centres undefined) belongs -0.996% (inactive). In the case of `Cc1ccc2c(=O)cc(C(=O)Nc3sc4c(c3C(=O)NCc3cccnc3)CCCC4)oc2c1`, the activation is 1.62% (inactive). With `CCN(CC)c1ccc2oc(=O)c(C)nc2c1`, the activation was 192% (active). To `COC(=O)c1cc(S(=O)(=O)NC2CCN(Cc3ccccc3)CC2)cn1C` belongs 6.94% (inactive). To `COc1ccc(-c2c3c(=O)n(C)c(=O)n(C)c3c3c(C)nc4ccccc4n23)cc1` belongs -0.834% (inactive); to `OC(CNCC1CCCO1)Cn1c2ccc(Br)cc2c2cc(Br)ccc21` (centres undefined), 38.5% (active). The figure for `Cc1ccc(C(=O)Nc2sc(Cc3ccc4c(c3)OCO4)c(C)c2C(N)=O)cc1` is -1% (inactive); for `O=S(=O)(c1ccc(Cl)cc1)c1nnn2c1nc(NC1CCCC1)c1sccc12` it is -0.225% (inactive); for `Cc1ccc(Nc2c(-c3ccc(N(C)C)cc3)nc3nc[nH]n23)cc1` it is 39.9% (active).

On to `Cc1ccc(O)c(NC(=O)CCS(=O)(=O)c2nc(-c3ccc4c(c3)OCO4)cc(C(F)(F)F)n2)c1`, for which the activation is 5.29% (inactive). The figure for `COc1cccc(N2CCN(C(=O)CCCCCn3c(=O)[nH]c4ccccc4c3=O)CC2)c1` is 3.15% (inactive); for `O=S(=O)(c1ccc2c(c1)OCCO2)N1CCN(S(=O)(=O)c2cc(F)ccc2F)CC1` it is 6.6% (inactive). The figure for `COc1ccc(NC(=O)Cn2c(=O)cc(C)c3c(C)nn(-c4cccc(Cl)c4C)c32)cc1OC` is 0.131% (inactive); for `CCN1CCN(c2ncc3c(n2)CC(c2ccccc2O)CC3=O)CC1` (centres undefined) it is 9.15% (inactive). To `O=C(O)c1c(CNCc2cccc(F)c2)c2ccccc2n1Cc1ccccc1` belongs -1.09% (inactive); to `CC1=CC2=NC(=O)/C(=C/c3coc4ccccc4c3=O)C(=N)N2O1`, 227% (active); to `CCOC(=O)c1c(NC(C)=O)c2c3c(sc2n1Cc1c(C)cc(C)cc1C)CCCC3`, 1.79% (inactive).

In the case of `CS(=O)(=O)c1ccc(-c2nnc(NC(=O)c3ccc4c(c3)OCCO4)o2)cc1`, the activation is 2.14% (inactive).

As for `Cc1cc(C)cc(NC(c2nnc(-c3cccc(F)c3)o2)c2ccc(F)cc2Cl)c1` (centres undefined), the activation was 2.35% (inactive). The figure for `CCc1ccccc1NC(=O)N1CCN(C(=O)c2nsc3ccccc23)CC1` is 2.7% (inactive).

Regarding `c1ccc(COc2ccccc2CNCc2cccnc2)cc1`, the activation is 34.6% (active). The figure for `Cc1ccc(Cl)cc1N(C)C(=O)Cn1nc(Cc2cccnc2)c2ccccc2c1=O` is 3.19% (inactive); for `COc1cc(CN2CCC(n3nccc3NC(=O)CCCc3ccccc3)CC2)ccc1O` it is 0.415% (inactive); for `CC1Cc2cc(S(=O)(=O)CCC(=O)NCc3ccc(Cl)cc3)ccc2N1C(=O)C1CC1` (centres undefined) it is 14% (inactive). The figure for `CC(=N\NC(=O)c1cc(Br)ccc1O)/C(=N/O)C(=O)Nc1ccccc1` is 5.39% (inactive); for `Cc1ccc(CNC(=O)c2ccccc2CCc2ccccc2)cc1` it is 4.45% (inactive). As to `Cc1ccc2[nH]c(=O)c(-c3nc4c(C)cccn4c3NCc3ccco3)cc2c1`, the activation was 1.97% (inactive). For the compound `Oc1ccccc1-c1nc(/C=C/c2ccc(F)cc2)no1`, the activation was 5.78% (inactive). The figure for `COC(=O)c1ccc(Sc2ccc(F)cc2)c(N)c1` is 2.52% (inactive); for `CC(C)/C=N/NC(=O)c1cc(Br)ccc1O` it is 32.1% (active); for `Oc1ccc(-c2nc3ccc(Cl)cn3c2Nc2ccc3c(c2)OCO3)cc1` it is 2.27% (inactive). The figure for `CCn1cc(C(=O)N2CCN(c3cc(Cl)ccc3C)CC2)c(=O)c2cc(S(=O)(=O)N3CCCC3)ccc21` is -0.309% (inactive). The figure for `O=C(NCCCCc1ccccc1)C1CC(c2ccc([N+](=O)[O-])cc2)=NO1` (centres undefined) is 7.04% (inactive); for `O=C(CSc1ncc(CO)n1Cc1ccc(F)cc1)NCc1ccco1` it is 1.99% (inactive); for `CC(C)(CCl)C(=O)Nc1ccc(Sc2ccc(F)cc2)cc1` it is 32.5% (active).

As to `O=C(CNC(=O)c1ccccc1)OC(C(=O)Nc1cc([N+](=O)[O-])ccc1F)c1ccccc1` (centres undefined), the activation was 1.22% (inactive).

For the compound `COc1ccc(C(CNCC(=O)Nc2ccccc2F)N(C)C)cc1` (centres undefined), the activation was 0.114% (inactive). The figure for `CC(C)(C)NCCCOc1ccc(Cl)cc1C(C)(C)C` is 59.2% (active); for `COCCn1cnc2c1c(=O)n(CC(=O)NN)c(=O)n2Cc1ccccc1` it is 1.04% (inactive).

Turning to `CCC(=O)N1c2ccccc2CC1C(=O)N1CCN(c2cccc(OC)c2)CC1` (centres undefined), the activation was -0.217% (inactive).

Take `Cc1ccccc1OCC(=O)Nc1c(C(=O)Nc2ccccc2F)oc2ccccc12`: the activation was 20.7% (inactive). To `COc1cccc(N=C2SC(C(=O)Nc3cccc(Cl)c3)CC(=O)N2C)c1` (centres undefined) belongs 25.2% (inactive). The figure for `CCOc1ccc2nc(N3CCCN(C(=O)Nc4ccccc4C)CC3)c(C#N)cc2c1` is 32.7% (active). In the case of `C=CCOc1cccc(C2C(C(=O)c3ccc(C)o3)=C(O)C(=O)N2c2nnc(C)s2)c1` (centres undefined), the activation is 29.7% (inactive). In the case of `COc1ccccc1CNC(=O)c1ccc(CS(=O)(=O)c2ccccc2)o1`, the activation is 30.2% (active).

As to `O=C(CCc1ccccc1)Nc1ncc([N+](=O)[O-])s1`, the activation was 30.3% (active). For `O=C(NCCCO)c1nn(-c2ccc(Cl)cc2)nc1CO`, the activation was -0.511% (inactive).

For the compound `CCOC(=O)c1cc2c(=O)n3ccccc3nc2n(Cc2ccco2)c1=NC(=O)c1ccc(F)cc1`, the activation was -0.478% (inactive). `COc1ccc(-n2cc(CNC3CCOCC3)c(-c3cccc(F)c3)n2)cc1`: the activation is 14.3% (inactive). To `COCCCNC(=O)c1c(NC(=O)c2cc(=O)c3cc(C)c(C)cc3o2)sc2c1CCCC2` belongs -1.72% (inactive); to `Cc1ccccc1CN1C(=O)c2ccccc2Sc2ccc(C(=O)NCCCN3CCOCC3)cc21`, 16.6% (inactive) and 53.8% (active). To `O=C(CCOc1ccccc1)N(Cc1cccnc1)c1nc2ccc(Cl)cc2s1` belongs 2.39% (inactive). Turning to `CCOC(=O)C1CCN(Cc2ccc(-c3ccccc3)cc2)CC1`, the activation is 5.56% (inactive).

Turning to `CCc1ccc(CNCc2c(C(=O)O)n(Cc3ccc(F)cc3Cl)c3cc(OC)ccc23)cc1`, the activation is 0.499% (inactive).

In the case of `CCCn1c2ccccc2c2cnn(CC(=O)NCCCOC(C)C)c(=O)c21`, the activation was -0.0904% (inactive). The figure for `CCC(O)C1CCN(Cc2cn(-c3ccc(OC)cc3)nc2-c2cccc(F)c2)CC1` (centres undefined) is 34.2% (active); for `Cc1cc(Br)ccc1NC(=S)NC1CCCC1` it is 9.12% (inactive); for `O=c1n(Cc2cccc(C(F)(F)F)c2)c2ccccc2c2nc(-c3ccccc3)nn12` it is 5.18% (inactive). To `O=C(NC1CCN(Cc2ccccc2)CC1)c1cc(Br)c(Br)[nH]1` belongs 7.63% (inactive). The figure for `O=C(/C=C/c1ccccc1)Nc1cc(-c2nc3cc(Cl)ccc3o2)ccc1Cl` is -1.26% (inactive); for `CCCCN(CC)C(=O)c1c[nH]c2ccc(S(=O)(=O)Nc3cccc(OC)c3)cc2c1=O` it is 1.98% (inactive); for `O=C(/C=C(O)/C=C/c1ccc(O)cc1)/C=C/c1ccc(O)cc1` it is 432% (active).

With `Cc1nc(C(=O)Nc2ccc(Cl)cc2)sc1C1(C)CC(c2ccccc2)=NO1` (centres undefined), the activation is 6.69% (inactive). The figure for `N#Cc1c(-c2ccccc2)nc(SCc2cccc(C(F)(F)F)c2)[nH]c1=O` is 42.4% (active); for `CCOc1ccc(CNCCSc2nnnn2C)cc1` it is -0.463% (inactive); for `Cn1nc(-c2ccccc2)c(CO)c1Sc1ccccc1` it is 2.17% (inactive). To `Cc1ccc(Cn2ncc3c4sc(C)cc4n(C)c3c2=O)c(C)c1` belongs 3.45% (inactive); to `Cc1ccc(CNC(=O)Cn2c(=O)ccc3cc(S(=O)(=O)N4CCCC4)ccc32)cc1`, -0.173% (inactive).

In the case of `Cc1ccc(S(=O)(=O)NC(N)=NCCC[C@@H](NC(=O)CNC(=O)c2ccccc2)C(=O)Nc2cc(C(F)(F)F)ccc2Cl)cc1`, the activation is 4.3% (inactive). With `CCc1nc(-c2cc(S(=O)(=O)N3CCN(c4ccc(OC)cc4)CC3)ccc2OC)no1`, the activation was 4.75% (inactive).

`CCOC(=O)c1c(NC(=O)NC(C)(C)C)sc2c1CCN(C)C2`: the activation is 3.08% (inactive). To `CCOc1cc(/C=C(\C#N)c2nc(-c3cccs3)c(NC(C)=O)s2)ccc1O` belongs 115% (active); to `N#Cc1c(-c2cccs2)nc(SCC(=O)c2ccc(Br)cc2)[nH]c1=O`, 27.1% (inactive). For `CCOc1ccc(CNC(=O)c2cc(-c3ccc(Cl)s3)nc3ccccc23)cc1`, the activation was 36.4% (active). To `CCC1CCCCN1S(=O)(=O)c1ccc(NC(=O)c2cc(=O)c3ccccc3o2)cc1` (centres undefined) belongs 0.0446% (inactive); to `COc1cc(CNC2CCCC2)c(Br)cc1OCc1ccccc1`, 42.3% (active).

Turning to `CCN(CC(=O)Nc1c(F)cccc1F)C(=O)c1ccc(S(=O)(=O)N2CCCCC2)cc1`, the activation was -0.0233% (inactive).

Regarding `Cc1cc(C(=O)NC2CCN(Cc3ccccc3)CC2)n[nH]1`, the activation was 1.69% (inactive). As to `CN(C)c1ccc(/C=C2\NC(=S)N(Cc3ccccc3)C2=O)cc1`, the activation was 203% (active).

Values taken from PubChem BioAssay AID504660 (National Center for Advancing Translational Sciences (NCATS), 2011).
